HttQ103 aggreg = reduces HttQ103-GFP aggregates in PC12 cells; PC12 HttQ103-GFP aggregates, Acumen cytometry, 40 h; actives 1.1% (n = 220,000); Potency, µM (series often up to 46.1 µM), usual class: inhibitors; AID 1688; note: nearly all actives have a fitted effect of over 60% in size
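PC12 cells with ecdysone-inducible HTT exon1 Q103-GFP, induced by 100 nM tebufenozide, given compounds in a concentration series. GFP aggregates (1–25 um, 6 SD above background) counted in lysates by laser-scanning cytometry, 488 nm excitation.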
HPGD block = blocks human HPGD enzyme activity | P15428 | purified HPGD, NADH fluorescence kinetic, PGE2 substrate | Potency, µM, actives largely listed as inhibitors | actives 4.3% (n = 150,000) | AID 894; active = well fitted inhibition curve with a large enough effect, not every such curve was filed as active; inconclusive = small, poorly fitted or top-dose-only effect, or another doubt; inactive = no such curve, though single readings can be large or run the other way
Target sequence (P15428 whole entry, looked up): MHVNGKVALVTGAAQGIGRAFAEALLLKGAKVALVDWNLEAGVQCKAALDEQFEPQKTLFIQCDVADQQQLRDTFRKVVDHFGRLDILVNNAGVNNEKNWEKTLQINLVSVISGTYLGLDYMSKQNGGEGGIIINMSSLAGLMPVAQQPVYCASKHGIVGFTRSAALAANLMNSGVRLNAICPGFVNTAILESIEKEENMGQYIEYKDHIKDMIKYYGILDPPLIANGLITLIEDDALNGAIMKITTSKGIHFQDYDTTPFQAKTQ
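NADH formation kinetics: reaction with 30 uM PGE2 and 1 mM NAD+ (final), 20 nM enzyme, Tris-HCl pH 8 with Tween 20, after 15 min compound preincubation at room temperature. Fluorescence change, last versus first of five reads.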
IMPase Li cell = membrane-permeable IMPase blocker, potentiated with lithium; CHO-M1 cells, IP1 TR-FRET (IP-One), carbachol + lithium; Potency, µM (doses to about 59.4 µM), hits mostly inhibitors; actives 0.35% (n = 210,000); AID 1457;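 note: IP1 builds up when IMPase is blocked and the TR-FRET signal falls; nearly all actives have a fitted effect of over 50% in size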
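Readout is a homogeneous TR-FRET IP1 immunoassay (Ex 320, Em 665 and 620), where raised cytosolic IP1 lowers signal. Cells were CHO-M1 treated 30 min at 37C with test compounds plus a little lithium; AC50 values came from Hill-equation fitting.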
ALDH1A1 inh = blocks purified human ALDH1A1 activity; AID 1030; actives 7.3% (n = 220,000); P00352; Purified ALDH1A1, NADH fluorescence, propionaldehyde substrate; Potency, µM (top dose mostly 75.3 µM), most hits filed as inhibitors; active = well fitted inhibition curve with a large enough effect, not every such curve was filed as active; inconclusive = small, poorly fitted or top-dose-only effect, or another doubt; inactive = no such curve, though single readings can be large or run the other way
HTT cytoprotect = protects HTT-Q103 PC12 cells, measured by ATP; PC12 HTT-Q103 induced, cytoprotection, ATP luminescence, 40 h; Potency, µM (titrated, usually from 56.4 µM), hits mostly activators; actives 0.14% (n = 230,000); note: nearly all actives have a fitted effect of over 45% in size
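Cells were plated at 1500 per well in phenol red-free DMEM with 5% equine and 5% calf serum. Tebufenozide (100 nM final) and compounds were added, then ATPlite reagent, and luminescence was read.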
IMPase inh = IMPase inhibition in cells | CHO-M1 cells, IP1 accumulation, HTRF TR-FRET ratio | inhibition (IP1 accumulation), % at 46.1 µM | 120,000 tested, under 10 active; active = well fitted curve in the direction sought with a large enough effect in the signal ratio, not every such curve was filed as active; inconclusive = small, poorly fitted or top-dose-only effect, or a change in a side signal; inactive = no such curve, though single readings can be large or run the other way; the % refers to the signal ratio;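 note: cells stimulated with carbachol in lithium chloride buffer; higher means more IMPase inhibition seen as more IP1 and lower FRET ratio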
Target sequence (P97697 whole entry, looked up): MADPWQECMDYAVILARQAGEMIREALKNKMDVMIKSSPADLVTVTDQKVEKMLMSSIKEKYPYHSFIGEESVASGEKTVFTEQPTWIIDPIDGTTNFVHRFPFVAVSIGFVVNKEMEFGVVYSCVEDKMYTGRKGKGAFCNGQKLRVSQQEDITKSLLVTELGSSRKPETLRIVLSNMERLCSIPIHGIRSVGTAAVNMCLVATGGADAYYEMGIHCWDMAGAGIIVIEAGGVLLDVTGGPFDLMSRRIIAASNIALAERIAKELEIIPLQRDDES
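CHO-M1 cells (CHO stably expressing M1 receptor), compound up to 46 uM final, stimulated with carbachol (50 uM as added) in buffer with 50mM LiCl, pH 7.4, 30 min at 37C. Cytosolic IP1 read by TR-FRET; AC50 from Hill fits.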
HPGD inh cf = confirmation of human HPGD inhibitors | actives 90% (n = 90) | AID 2429 | Potency, µM (series often up to 57.1 µM), actives largely listed as inhibitors | recombinant HPGD, NADH fluorescence, PGE2 substrate | shares compounds with HPGD block; calls by dose curve
A number is an active result; - = inactive; ? = inconclusive; . = not tested or not shown; [ ] = remark or other dose. Compounds with a hit are over-represented: about 9.4% of the library has one in this group of screens. Unless noted, calls come from the whole dose curve; as a rule, active = well fitted curve in the direction sought with a large enough effect; inconclusive = small, poorly fitted or top-dose-only effect, or another doubt; inactive = no such curve, though single readings can be large; an effect the other way counts as inactive or inconclusive.

SMILES | HttQ103 aggreg | HPGD block | IMPase Li cell | ALDH1A1 inh | HTT cytoprotect | IMPase inh | HPGD inh cf
CC1CCC2C(=O)N3C(CCC(C)[C@H]3c3cccc(N4CCCC4=O)c3)C(=O)N2C1c1cccc(N2CCCC2=O)c1 (some centres not stated) | . | . | . | -[13.5 µM] | -[10 µM] | . | .
COc1ccc(S(=O)(=O)Nc2cc(Sc3ncn[nH]3)c(O)c3ccccc23)cc1 | -[9.22 µM] | 1.1µM | - | ? | - | - | 0.35µM
O=C(NCc1ccccn1)C1CCCN(Cc2cnn(-c3ccccc3)c2-n2cccc2)C1 (configuration not stated) | - | - | - | - | - | - | .
CC1CCCN(C(=O)c2sc3cc([N+](=O)[O-])ccc3c2Cl)C1 (configuration not stated) | - | 0.45µM | - | 5.6µM | - | - | 0.5µM
O[C@@H]1CO[C@H]2[C@@H]1OC[C@@H]2O | - | . | . | . | - | . | .
C=CCOc1ccc(C2c3c(oc4ccc(C)cc4c3=O)C(=O)N2CCCN2CCOCC2)cc1 (configuration not stated) | . | . | . | . | . | - | .
Cc1cc(-c2n[nH]c(=S)n2/N=C/c2cccs2)n[nH]1 | - | ? | - | - | -[10 µM] | . | .
O=C1ON=C(c2ccccc2)/C1=C/c1ccc(-c2ccccc2[N+](=O)[O-])o1 | - | 1.6µM | - | 10µM | . | . | 0.45µM
Cc1oc(-c2cccc(Cl)c2)nc1CSc1nc2c(c(=O)[nH]1)CCC2 | - | 0.56µM | - | - | . | . | 1.3µM
Cn1c(SCC(=O)c2ccccc2)nnc1C1COc2ccccc2O1 (configuration not stated) | -[9.22 µM] | . | . | ? | -[10 µM] | . | .
Nc1nc(SCc2ccc([N+](=O)[O-])cc2)c2ncn([C@@H]3O[C@@H](CO)[C@@H](O)[C@H]3O)c2n1 | . | . | . | . | -[1.9 µM] | - | .
COc1ccc(-c2oc3ncn4nc(-c5ccccc5C)nc4c3c2-c2ccc(OC)cc2)cc1 | . | . | . | . | . | - | .
CCc1ccccc1NC(=O)c1cnn2c(C(F)(F)F)cc(-c3ccc(OC)c(OC)c3)nc12 | . | . | . | . | . | - | .
O=C(c1sc2cc([N+](=O)[O-])ccc2c1Cl)N1CCCCC1 | - | 1.1µM | - | ? | -[10 µM] | . | 0.56µM
Cc1cccc(C)c1NC(=O)CSC(=O)c1sc2ccccc2c1Cl | -[9.22 µM] | . | . | . | -[10 µM] | . | .
Cc1ccc(C)c(Cn2nnc3c(=O)[nH]c(C(=O)NCc4ccco4)nc32)c1 | - | 0.56µM | - | - | - | - | 0.32µM
O=C(CSc1nc2ncc(Br)cc2[nH]1)c1cccc([N+](=O)[O-])c1 | - | 7.9µM | - | ? | -[10 µM] | - | 2.2µM
Cc1ccc(CCNC(=O)C2CCC(CNc3c(N4CCC(C)CC4)c(=O)c3=O)CC2)cc1 (configuration not stated) | - | ? | - | - | . | . | 14µM
O=C1[C@@H]2[C@H]3[C@H](O)[C@H](O)C/C(=N/OC[C@@H](O)COCc4ccco4)[C@H]3CC[C@H]2C(=O)N1c1ccc(F)cc1F | . | . | . | -[13.5 µM] | -[10 µM] | . | .
COCCNC(=O)C1CCC(Cn2c(=S)[nH]c3ccccc3c2=O)CC1 (configuration not stated) | - | 1.8µM | - | - | -[0.074 µM] | - | 1.1µM
NC(N)=NCC1COc2ccccc2O1 (configuration not stated) | - | . | . | . | - | . | .
Cc1ccc(NS(=O)(=O)c2cc(C(=O)N3CCc4ccccc4C3)ccc2Cl)cc1 | - | - | - | - | - | - | -
Fc1ccccc1CSc1nc2ncc(Br)cc2[nH]1 | -[9.22 µM] | 0.79µM | - | - | - | - | 0.63µM
C=CCN(CC=C)S(=O)(=O)c1ccc(NC(=S)NC(=O)/C=C/c2ccc(C)cc2)cc1 | - | - | - | - | - | - | .
O=C(c1ccc(N2CCCC2=O)cc1)N1CCCCCC1 | - | 0.22µM | - | ? | - | - | 0.28µM
CCOC(=O)c1c(NC(=O)/C=C/c2ccc(C)cc2)sc(C(C)=O)c1C | . | . | . | . | . | - | .
CCN(CC)C(=O)c1sc2nc(-c3cccs3)cc(-c3ccc(Cl)cc3)c2c1N | - | 6.3µM | ? | ? | - | ? | 10µM
Cc1cc(F)ccc1OC1C=CC(c2ccc3c(c2)OCO3)OC1CO (configuration not stated) | . | . | . | -[13.5 µM] | -[10 µM] | . | .
CS(=O)(=O)Nc1cccc(-c2nc(NCCN3CCOCC3)c3ccccc3n2)c1 | . | - | - | - | - | . | .

Assay outcomes: PubChem BioAssay, National Center for Advancing Translational Sciences (NCATS)
